From PubChem BioAssay (NCATS)
Inconclusive results are not listed. Calls of active or inactive are those of the source. Calls come from the whole dose curve; as a rule, active = well fitted curve in the direction sought with a large enough effect; inconclusive = small, poorly fitted or top-dose-only effect, or another doubt; inactive = no such curve, though single readings can be large; an effect the other way counts as inactive or inconclusive.

Legend:
[1] = qHTS of pediatric cancer cell lines to identify multiple opportunities for drug repurposing: Primary screen for A673 cells (AID 1347092); details: A673 Ewing sarcoma viability, CellTiter-Glo ATP luminescence, 48 h; series mostly up to 46 µM; note: nearly all actives have a fitted effect of over 45% in size; note: potency is the fitted concentration of half-maximal effect
Method in brief: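 Luminescence from CellTiter-Glo, taken after 15 min at room temperature, served as the proxy for metabolically active cells following 48 h treatment. Both potency and efficacy were taken from curves fitted to the titration data.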

[2] = qHTS of pediatric cancer cell lines to identify multiple opportunities for drug repurposing: Primary screen for SK-N-MC cells (AID 1347093); details: SK-N-MC viability, CellTiter-Glo luminescence, 48 h; series mostly up to 46 µM; note: potency is the fitted concentration of half-maximal effect
Method in brief: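 Metabolically active cells were quantified by ATP-dependent luminescence (CellTiter-Glo, 15 min at room temperature) following 48 h treatment. Cells had been plated at 500-1,000 per well and settled for 5 h beforehand.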

[3] = qHTS of pediatric cancer cell lines to identify multiple opportunities for drug repurposing: Primary screen for NB-EBc1 cells (AID 1347095); details: NB-EBc1 neuroblastoma viability, CellTiter-Glo luminescence, 48 h; series mostly up to 46 µM; note: potency is the fitted concentration of half-maximal effect
Method in brief: (§1)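 ATP-based luminescence (CellTiter-Glo) quantifies viability after a 48-hour exposure. Compounds are dosed across 8 or 11 final concentrations; DMSO and 2.3 µM bortezomib serve as controls.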

[4] = qHTS of pediatric cancer cell lines to identify multiple opportunities for drug repurposing: Primary screen for U-2 OS cells (AID 1347096); details: U-2 OS viability, CellTiter-Glo luminescence, 48 h; series mostly up to 46 µM; note: nearly all actives have a fitted effect of over 50% in size
Method in brief: (§2)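 Cells (500-1,000/well) in growth media were settled 5 h at 37 degrees C, then given compounds for 48 h. Viability was read as CellTiter-Glo luminescence. Primary runs used MIPE at 11 points (0.78 nM-46 µM) and NPC at 8 points (0.59 nM-46 µM); follow-ups used 11 points.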

[5] = qHTS of pediatric cancer cell lines to identify multiple opportunities for drug repurposing: Primary screen for SK-N-SH cells (AID 1347098); details: SK-N-SH viability, CellTiter-Glo luminescence, 48 h; series mostly up to 57 µM; note: nearly all actives have a fitted effect of over 65% in size; note: potency is the fitted concentration of half-maximal effect
Method in brief: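 Cells (500-1,000/well) rested 5 h, then received compounds for 48 h; metabolically active cells were measured by CellTiter-Glo luminescence. Final concentrations spanned up to 46 µM (MIPE, 11-point) or 0.59 nM-46 µM (NPC, 8-point) in primary screens, 11-point in follow-ups.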

[6] = qHTS of pediatric cancer cell lines to identify multiple opportunities for drug repurposing: Primary screen for NB1643 cells (AID 1347099); details: NB1643 neuroblastoma viability, CellTiter-Glo luminescence, 48 h; series mostly up to 46 µM; note: nearly all actives have a fitted effect of over 50% in size; note: potency is the fitted concentration of half-maximal effect
Method in brief: as §1

[7] = qHTS of pediatric cancer cell lines to identify multiple opportunities for drug repurposing: Primary screen for LAN-5 cells (AID 1347100); details: LAN-5 neuroblastoma viability, CellTiter-Glo luminescence, 48 h; series mostly up to 46 µM; note: potency is the fitted concentration of half-maximal effect
Method in brief: as §2

[8] = qHTS of pediatric cancer cell lines to identify multiple opportunities for drug repurposing: Primary screen for Saos-2 cells (AID 1347097); details: Saos-2 viability, CellTiter-Glo ATP luminescence, 48 h; series mostly up to 46 µM; note: nearly all actives have a fitted effect of over 40% in size; note: potency is the fitted concentration of half-maximal effect
Method in brief: as §1

[9] = qHTS of pediatric cancer cell lines to identify multiple opportunities for drug repurposing: Primary screen for BT-37 cells (AID 1347094); details: BT-37 viability, CellTiter-Glo luminescence, 48 h; series mostly up to 57.3 µM; note: potency is the fitted concentration of half-maximal effect
Method in brief: as §1

Row | Structure (SMILES) | Potency [1] | Potency [2] | Potency [3] | Potency [4] | Potency [5] | Potency [6] | Potency [7] | Potency [8] | Potency [9]
1 | COCCOC(=O)C1=C(C)NC2=C(C(=O)CC(c3ccccc3OC)C2)C1c1cccc(O)c1 (centres undefined) | 23.5 µM (active) | 18.7 µM (active) | 18.7 µM (active) | inactive | 13.6 µM (active) | 20.9 µM (active) | 13.2 µM (active) | – | –
2 | O=c1cc(-c2ccccc2)oc2cc(O)cc(O)c12 | inactive | inactive | inactive | inactive | – | inactive | – | inactive | –
3 | CC(C)(C)Cn1c(N)nc2ccc(-c3[nH]c(C(C)(C)C)nc3-c3ccc(F)cc3)nc21 | 18.7 µM (active) | – | inactive | – | – | 11.8 µM (active) | inactive | inactive | 24.3 µM (active)
4 | O=C(O)[C@H]1O[C@H](Oc2cc3oc(-c4ccccc4)cc(=O)c3c(O)c2O)[C@H](O)[C@@H](O)[C@H]1O | inactive | – | inactive | inactive | inactive | 0.118 µM (active) | inactive | – | inactive
5 | CCCCCNC(=O)N1CCC(CN(Cc2ccc(Cl)cc2)Cc2ccc([N+](=O)[O-])s2)C1 (centres undefined) | 23.5 µM (active) | 9.35 µM (active) | 26.4 µM (active) | – | inactive | 23.5 µM (active) | – | – | –
6 | Cc1c(NC(=O)c2ccc(C(C)(C)C)cc2)cccc1-c1cn(C)c(=O)c(Nc2ccc(C(=O)N3CCOCC3)cc2)n1 | 9.35 µM (active) | 18.7 µM (active) | 18.7 µM (active) | – | – | – | – | 18.7 µM (active) | –
7 | CN(C)Cc1ccc(-c2nc3cccc4c3n2CCNC4=O)cc1 | 11.8 µM (active) | 11.8 µM (active) | 16.6 µM (active) | – | 21.5 µM (active) | 23.5 µM (active) | – | – | –
8 | CC(C)n1cnc2c(NCCCCCCNC(=O)OC(C)(C)C)nc(NCCO)nc21 | 18.7 µM (active) | – | inactive | inactive | inactive | inactive | – | inactive | –
9 | O=C(Nc1cc(Cl)cc2c1[nH]c1cnccc12)c1cccnc1 | 14.8 µM (active) | 4.18 µM (active) | – | inactive | 24.1 µM (active) | – | inactive | inactive | –
10 | CO[C@H]1C[C@@H]2CC[C@@H](C)[C@@](O)(O2)C(=O)C(=O)N2CCCC[C@@H]2C(=O)O[C@H]([C@H](C)C[C@@H]2CC[C@H](OCCO)[C@H](OC)C2)CC(=O)[C@H](C)C=C(C)[C@@H](O)[C@@H](OC)C(=O)[C@H](C)C[C@H](C)C=CC=CC=C1C | 11.8 µM (active) | – | – | – | – | inactive | – | 3.32 µM (active) | 10.9 µM (active)
11 | O=C(NCc1ccncc1)C12C[C@H]3C[C@@H](C1)CC(c1ccc(Cl)cc1)(C3)C2 | 7.43 µM (active) | 0.526 µM (active) | 18.7 µM (active) | – | – | – | – | 11.8 µM (active) | –
12 | CC(C)(C)C(=O)Oc1ccc2c(c1)nc(NC(=O)c1cccc([N+](=O)[O-])c1)n2CCCO | 11.8 µM (active) | 20.9 µM (active) | – | – | – | – | – | inactive | –
13 | COc1cc(N2CCC(N3CCN(C)CC3)CC2)ccc1Nc1ncnc(Nc2ccccc2S(=O)(=O)C(C)C)n1 | 9.35 µM (active) | – | – | inactive | 27.1 µM (active) | – | – | inactive | 15.3 µM (active)
14 | CC#CCn1c(N2CCC[C@@H](N)C2)nc2c1c(=O)n(Cc1nc(C)c3ccccc3n1)c(=O)n2C | 23.5 µM (active) | – | inactive | inactive | – | – | inactive | – | inactive
15 | CCS(=O)(=O)N1CC(CC#N)(n2cc(-c3ncnc4[nH]ccc34)cn2)C1 | 14.8 µM (active) | – | – | inactive | 13.6 µM (active) | 11.8 µM (active) | 20.9 µM (active) | inactive | –
16 | CNC1CCC(N(Cc2cccc(-c3ccncc3)c2)C(=O)c2sc3c(F)ccc(F)c3c2Cl)CC1 (centres undefined) | 23.5 µM (active) | 1.18 µM (active) | – | – | 19.2 µM (active) | 18.7 µM (active) | – | 18.7 µM (active) | –
17 | O=C1c2c(O)cc(O)cc2O[C@H](c2cc(O)c(O)c(O)c2)[C@H]1O | 14.8 µM (active) | 4.18 µM (active) | – | inactive | – | 23.5 µM (active) | 26.4 µM (active) | 23.5 µM (active) | –
18 | c1ccc2c(Cc3c[nH]c4ccccc34)c[nH]c2c1 | 2.35 µM (active) | 0.833 µM (active) | – | inactive | 9.61 µM (active) | 4.18 µM (active) | 23.5 µM (active) | 18.7 µM (active) | –
19 | COc1cc(NC(=O)c2ccc(-c3ccc(Cl)cc3)o2)cc(OC)c1 | 7.43 µM (active) | 1.32 µM (active) | inactive | – | 1.52 µM (active) | 6.62 µM (active) | – | inactive | –
20 | N#CC(=C(N)Sc1ccccc1N)C(C#N)=C(N)Sc1ccccc1N | 2.35 µM (active) | 2.96 µM (active) | inactive | inactive | – | 20.9 µM (active) | – | 29.6 µM (active) | –
